In ChEMBL document CHEMBL1961873, “Compounds: GSK PKIS; Assays: Nanosyn kinase panel” (2012) one finds inhibition data, which are given here for six compounds.

The target in test [1] is Rho-associated protein kinase 1 (Homo sapiens) (UniProt Q13464). To be noted: at 1 µM.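 Also: reported values are mean percent inhibition of ROCK1.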
For test [2], the target named is Rho-associated protein kinase 2 (Homo sapiens) (UniProt O75116). Particulars: at 0.1 µM.
The target is the same in test [3]. Particulars: at 1 µM.
Test [4] deals with Ribosomal protein S6 kinase alpha-1 (Homo sapiens) (UniProt Q15418). Particulars: at 0.1 µM.
Chain of Ribosomal protein S6 kinase alpha-1 (Homo sapiens) (Q15418 whole entry): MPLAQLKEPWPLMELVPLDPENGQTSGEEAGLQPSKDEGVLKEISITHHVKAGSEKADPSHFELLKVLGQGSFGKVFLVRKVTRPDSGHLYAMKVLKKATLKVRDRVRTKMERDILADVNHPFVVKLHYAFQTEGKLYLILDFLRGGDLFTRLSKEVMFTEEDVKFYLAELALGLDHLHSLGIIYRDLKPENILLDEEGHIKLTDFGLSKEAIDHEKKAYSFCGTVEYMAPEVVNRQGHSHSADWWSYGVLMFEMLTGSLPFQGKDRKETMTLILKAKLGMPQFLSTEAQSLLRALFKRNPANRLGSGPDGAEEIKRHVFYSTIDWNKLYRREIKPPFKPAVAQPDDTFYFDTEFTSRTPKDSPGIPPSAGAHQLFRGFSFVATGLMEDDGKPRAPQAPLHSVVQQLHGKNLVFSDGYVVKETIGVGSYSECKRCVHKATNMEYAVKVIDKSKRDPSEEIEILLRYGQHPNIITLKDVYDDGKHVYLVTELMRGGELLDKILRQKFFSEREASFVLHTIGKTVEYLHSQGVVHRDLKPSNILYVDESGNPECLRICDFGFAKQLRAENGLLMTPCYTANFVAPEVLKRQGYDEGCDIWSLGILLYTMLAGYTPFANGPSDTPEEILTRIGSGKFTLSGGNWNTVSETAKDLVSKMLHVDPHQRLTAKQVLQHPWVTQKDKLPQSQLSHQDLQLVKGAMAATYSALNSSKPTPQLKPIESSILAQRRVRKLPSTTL
For test [5] the target is unchanged. To be noted: at 1 µM.
Test [6] addresses Ribosomal protein S6 kinase alpha-3 (Homo sapiens) (UniProt P51812). To be noted: at 0.1 µM.
Test [7] has the same target. Particulars: at 1 µM.
Test [8] concerns the target Ribosomal protein S6 kinase alpha-2 (Homo sapiens) (UniProt Q15349). To be noted: at 0.1 µM.
For test [9] the target is unchanged. Particulars: at 1 µM.
Test [10] concerns the target Ribosomal protein S6 kinase alpha-6 (Homo sapiens) (UniProt Q9UK32). Particulars: at 0.1 µM.
The target is the same in test [11]. To be noted: at 1 µM.
In test [12] the target is T1, Serine/threonine-protein kinase Sgk1 (Homo sapiens) (UniProt O00141).
T1 sequence (whole entry): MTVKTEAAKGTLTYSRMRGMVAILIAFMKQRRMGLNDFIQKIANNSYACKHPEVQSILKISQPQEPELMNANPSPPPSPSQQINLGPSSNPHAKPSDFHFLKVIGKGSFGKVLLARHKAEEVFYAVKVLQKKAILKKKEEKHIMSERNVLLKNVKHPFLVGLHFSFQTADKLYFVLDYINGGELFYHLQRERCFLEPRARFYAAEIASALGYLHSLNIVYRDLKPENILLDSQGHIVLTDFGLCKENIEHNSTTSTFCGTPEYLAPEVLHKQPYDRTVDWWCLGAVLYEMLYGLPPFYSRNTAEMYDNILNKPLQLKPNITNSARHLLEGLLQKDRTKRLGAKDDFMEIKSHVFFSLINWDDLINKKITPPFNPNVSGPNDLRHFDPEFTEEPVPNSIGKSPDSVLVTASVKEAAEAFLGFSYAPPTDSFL
Particulars: at 0.1 µM.

Test [13] has as its target T1, Serine/threonine-protein kinase Sgk1 (Homo sapiens). Particulars: at 1 µM.
Test [14] deals with T2, Serine/threonine-protein kinase Sgk2 (Homo sapiens) (UniProt Q9HBY8).
T2 sequence (whole entry): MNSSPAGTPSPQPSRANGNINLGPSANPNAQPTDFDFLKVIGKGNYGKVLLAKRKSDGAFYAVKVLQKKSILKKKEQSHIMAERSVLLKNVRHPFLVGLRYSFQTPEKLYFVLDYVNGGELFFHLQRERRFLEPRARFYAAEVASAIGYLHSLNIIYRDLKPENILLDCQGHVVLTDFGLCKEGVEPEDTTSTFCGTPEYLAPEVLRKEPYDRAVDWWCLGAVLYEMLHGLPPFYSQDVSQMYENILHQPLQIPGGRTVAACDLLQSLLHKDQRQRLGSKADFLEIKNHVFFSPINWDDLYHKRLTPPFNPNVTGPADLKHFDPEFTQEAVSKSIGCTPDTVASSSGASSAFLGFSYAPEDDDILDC
To be noted: at 0.1 µM.

Test [15] has as its target T2, Serine/threonine-protein kinase Sgk2 (Homo sapiens). To be noted: at 1 µM.
Test [16] has as its target T3, Serine/threonine-protein kinase Sgk3 (Homo sapiens) (UniProt Q96BR1).
T3 sequence (whole entry): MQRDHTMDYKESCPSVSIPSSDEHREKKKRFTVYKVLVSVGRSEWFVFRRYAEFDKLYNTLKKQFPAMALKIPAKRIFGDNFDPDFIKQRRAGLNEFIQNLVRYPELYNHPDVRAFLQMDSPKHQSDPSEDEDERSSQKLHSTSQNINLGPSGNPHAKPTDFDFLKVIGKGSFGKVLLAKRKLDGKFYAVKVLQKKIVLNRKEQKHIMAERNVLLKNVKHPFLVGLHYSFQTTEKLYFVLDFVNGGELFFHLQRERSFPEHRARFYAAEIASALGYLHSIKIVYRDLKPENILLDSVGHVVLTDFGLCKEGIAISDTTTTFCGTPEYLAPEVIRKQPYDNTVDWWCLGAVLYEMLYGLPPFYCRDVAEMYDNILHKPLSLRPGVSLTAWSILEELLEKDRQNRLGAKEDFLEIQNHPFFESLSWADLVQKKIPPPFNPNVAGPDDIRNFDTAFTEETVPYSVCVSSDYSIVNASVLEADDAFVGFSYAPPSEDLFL
To be noted: at 0.1 µM.

The target in test [17] is T3, Serine/threonine-protein kinase Sgk3 (Homo sapiens). To be noted: at 1 µM.
Test [18] addresses 5'-AMP-activated protein kinase catalytic subunit alpha-1 (Homo sapiens) (UniProt Q13131). To be noted: at 0.1 µM.
Test [19] has the same target. To be noted: at 1 µM.
Test [20] addresses 5'-AMP-activated protein kinase catalytic subunit alpha-2 (Homo sapiens) (UniProt P54646). To be noted: at 0.1 µM.

Chain of Rho-associated protein kinase 1 (Homo sapiens) (Q13464 2-1354 limits assumed): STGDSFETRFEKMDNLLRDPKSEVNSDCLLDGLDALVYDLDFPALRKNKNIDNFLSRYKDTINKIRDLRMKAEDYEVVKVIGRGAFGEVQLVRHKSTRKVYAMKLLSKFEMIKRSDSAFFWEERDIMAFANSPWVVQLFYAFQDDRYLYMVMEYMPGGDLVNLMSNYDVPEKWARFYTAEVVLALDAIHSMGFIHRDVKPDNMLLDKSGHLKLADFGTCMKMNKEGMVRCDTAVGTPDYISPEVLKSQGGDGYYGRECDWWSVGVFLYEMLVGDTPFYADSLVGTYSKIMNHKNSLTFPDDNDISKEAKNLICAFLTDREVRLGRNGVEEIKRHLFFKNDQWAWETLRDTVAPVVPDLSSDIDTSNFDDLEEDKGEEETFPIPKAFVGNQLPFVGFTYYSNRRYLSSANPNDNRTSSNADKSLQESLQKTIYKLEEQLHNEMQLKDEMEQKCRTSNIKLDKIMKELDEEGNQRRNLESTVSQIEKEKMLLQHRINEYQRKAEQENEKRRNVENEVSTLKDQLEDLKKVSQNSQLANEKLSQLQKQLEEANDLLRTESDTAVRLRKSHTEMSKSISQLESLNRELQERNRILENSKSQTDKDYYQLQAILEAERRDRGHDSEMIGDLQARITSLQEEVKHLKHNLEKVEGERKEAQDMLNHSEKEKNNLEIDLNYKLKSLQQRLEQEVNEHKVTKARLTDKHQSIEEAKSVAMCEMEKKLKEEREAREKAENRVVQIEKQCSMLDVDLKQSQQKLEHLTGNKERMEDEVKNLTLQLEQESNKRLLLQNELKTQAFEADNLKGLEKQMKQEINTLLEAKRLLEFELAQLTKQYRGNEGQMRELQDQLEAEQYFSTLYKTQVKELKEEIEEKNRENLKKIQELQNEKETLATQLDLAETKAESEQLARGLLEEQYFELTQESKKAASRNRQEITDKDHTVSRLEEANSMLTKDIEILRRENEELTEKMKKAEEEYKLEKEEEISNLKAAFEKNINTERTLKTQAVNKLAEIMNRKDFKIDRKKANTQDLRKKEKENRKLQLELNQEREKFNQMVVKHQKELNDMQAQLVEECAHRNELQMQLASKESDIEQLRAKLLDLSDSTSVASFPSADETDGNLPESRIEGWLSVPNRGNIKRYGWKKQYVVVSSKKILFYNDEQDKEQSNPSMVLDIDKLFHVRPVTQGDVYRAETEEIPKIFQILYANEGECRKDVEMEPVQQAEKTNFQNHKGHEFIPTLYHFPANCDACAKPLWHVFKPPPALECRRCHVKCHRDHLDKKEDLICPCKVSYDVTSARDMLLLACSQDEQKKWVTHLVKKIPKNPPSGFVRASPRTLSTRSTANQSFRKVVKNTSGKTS
Chain of Ribosomal protein S6 kinase alpha-6 (Homo sapiens) (Q9UK32 whole entry): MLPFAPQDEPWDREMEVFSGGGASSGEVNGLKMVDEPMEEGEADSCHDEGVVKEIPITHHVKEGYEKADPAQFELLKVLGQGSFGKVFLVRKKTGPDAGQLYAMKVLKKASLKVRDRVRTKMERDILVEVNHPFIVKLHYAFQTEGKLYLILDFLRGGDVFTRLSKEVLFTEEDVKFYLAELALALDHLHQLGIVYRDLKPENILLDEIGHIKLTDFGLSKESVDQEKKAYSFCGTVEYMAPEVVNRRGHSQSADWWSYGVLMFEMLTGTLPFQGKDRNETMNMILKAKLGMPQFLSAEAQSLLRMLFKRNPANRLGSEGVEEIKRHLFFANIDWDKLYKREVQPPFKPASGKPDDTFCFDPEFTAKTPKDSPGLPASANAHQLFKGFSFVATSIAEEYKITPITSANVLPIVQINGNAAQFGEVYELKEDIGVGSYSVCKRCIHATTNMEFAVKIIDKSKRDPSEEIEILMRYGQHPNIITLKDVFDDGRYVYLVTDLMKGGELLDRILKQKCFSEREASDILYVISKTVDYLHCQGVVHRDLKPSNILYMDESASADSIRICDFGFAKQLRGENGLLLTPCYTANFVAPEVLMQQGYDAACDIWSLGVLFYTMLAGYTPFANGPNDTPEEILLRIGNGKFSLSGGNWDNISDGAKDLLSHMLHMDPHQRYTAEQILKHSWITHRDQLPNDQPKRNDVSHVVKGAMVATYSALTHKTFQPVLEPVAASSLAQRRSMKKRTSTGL
Chain of Ribosomal protein S6 kinase alpha-3 (Homo sapiens) (P51812 whole entry): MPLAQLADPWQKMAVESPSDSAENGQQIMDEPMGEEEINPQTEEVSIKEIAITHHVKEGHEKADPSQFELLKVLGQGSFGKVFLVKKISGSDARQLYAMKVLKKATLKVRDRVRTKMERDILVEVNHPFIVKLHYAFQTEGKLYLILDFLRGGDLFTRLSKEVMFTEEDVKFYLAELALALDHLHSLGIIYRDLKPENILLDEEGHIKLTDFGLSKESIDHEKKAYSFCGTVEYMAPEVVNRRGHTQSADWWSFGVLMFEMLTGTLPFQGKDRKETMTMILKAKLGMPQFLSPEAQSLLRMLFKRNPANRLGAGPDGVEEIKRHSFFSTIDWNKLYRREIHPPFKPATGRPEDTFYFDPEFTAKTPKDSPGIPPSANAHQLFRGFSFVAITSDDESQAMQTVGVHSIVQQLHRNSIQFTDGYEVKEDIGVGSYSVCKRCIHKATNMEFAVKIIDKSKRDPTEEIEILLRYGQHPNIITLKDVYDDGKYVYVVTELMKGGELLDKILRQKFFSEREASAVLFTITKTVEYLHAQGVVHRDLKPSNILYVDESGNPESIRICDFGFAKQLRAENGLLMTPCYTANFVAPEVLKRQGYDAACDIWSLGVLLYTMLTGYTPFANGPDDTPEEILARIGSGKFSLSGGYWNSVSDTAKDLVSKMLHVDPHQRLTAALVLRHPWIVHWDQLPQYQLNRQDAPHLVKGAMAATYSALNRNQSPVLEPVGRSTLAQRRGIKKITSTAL
Chain of 5'-AMP-activated protein kinase catalytic subunit alpha-1 (Homo sapiens) (Q13131 whole entry, looked up): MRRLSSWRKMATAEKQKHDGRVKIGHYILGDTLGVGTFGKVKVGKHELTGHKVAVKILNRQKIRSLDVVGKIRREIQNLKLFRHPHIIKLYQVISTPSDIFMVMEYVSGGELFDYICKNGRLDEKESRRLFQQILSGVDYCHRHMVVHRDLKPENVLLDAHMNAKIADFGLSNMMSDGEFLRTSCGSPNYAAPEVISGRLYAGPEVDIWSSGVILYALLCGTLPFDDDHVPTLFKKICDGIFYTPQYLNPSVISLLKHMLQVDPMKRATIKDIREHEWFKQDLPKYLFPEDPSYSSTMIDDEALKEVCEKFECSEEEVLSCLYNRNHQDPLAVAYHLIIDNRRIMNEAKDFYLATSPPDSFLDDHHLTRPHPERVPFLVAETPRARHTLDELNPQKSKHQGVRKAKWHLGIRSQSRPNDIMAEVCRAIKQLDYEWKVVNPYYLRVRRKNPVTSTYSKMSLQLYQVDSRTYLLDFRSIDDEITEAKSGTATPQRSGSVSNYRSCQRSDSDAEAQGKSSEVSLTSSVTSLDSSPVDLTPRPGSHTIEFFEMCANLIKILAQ
Chain of Ribosomal protein S6 kinase alpha-2 (Homo sapiens) (Q15349 whole entry): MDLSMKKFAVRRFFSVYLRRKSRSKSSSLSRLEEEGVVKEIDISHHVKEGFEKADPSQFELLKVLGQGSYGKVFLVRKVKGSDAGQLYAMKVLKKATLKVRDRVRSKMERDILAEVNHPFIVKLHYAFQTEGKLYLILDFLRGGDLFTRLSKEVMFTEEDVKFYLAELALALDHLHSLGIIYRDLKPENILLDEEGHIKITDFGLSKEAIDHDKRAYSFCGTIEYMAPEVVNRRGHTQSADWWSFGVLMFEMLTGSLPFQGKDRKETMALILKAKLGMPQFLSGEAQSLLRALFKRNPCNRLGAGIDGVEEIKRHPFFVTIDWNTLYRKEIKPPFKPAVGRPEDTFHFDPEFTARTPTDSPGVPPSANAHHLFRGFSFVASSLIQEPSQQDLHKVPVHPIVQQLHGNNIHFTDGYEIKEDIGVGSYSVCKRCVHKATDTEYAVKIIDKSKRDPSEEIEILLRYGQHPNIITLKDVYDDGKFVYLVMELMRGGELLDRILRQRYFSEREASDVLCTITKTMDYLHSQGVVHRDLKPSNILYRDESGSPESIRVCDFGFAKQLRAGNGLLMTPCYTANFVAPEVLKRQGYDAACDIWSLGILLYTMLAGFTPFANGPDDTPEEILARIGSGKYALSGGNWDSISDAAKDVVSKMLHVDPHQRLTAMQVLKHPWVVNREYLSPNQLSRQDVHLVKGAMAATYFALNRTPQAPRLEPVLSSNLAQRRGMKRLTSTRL

Take `Cc1ccc(NC(=O)CC2CC2)cc1-c1ccc(C(=O)NCC2CC2)cc1`: the inhibition – broadly, the relative decrease from the control value, in per cent – in test [1] stood at 2.07%; in [2], 3.27%; in test [3], 5.25%; in test [4], 1.91%; in test [5], 2.35%; in [6], 0.73%. The inhibition in [7] turned out to be 1.14%; in test [8] it was 1.88%; in test [9] it was 2.04%; in [10], 1.16%; in [11], 1%; in test [12], 2.06%. The inhibition in [13] was 4.1%; in [14] it was 4.31%; in test [15], 1.34%; in test [16], 2.72%; in test [17], 0.18%; in test [18], 1.98%. Also, the inhibition in test [19] came out at 3.58%; in test [20] it was 1%.

`CCS(=O)(=O)c1ccc(OC)c(Nc2ncc(-c3cccc(OC)c3)o2)c1`: the inhibition in [1] was 2.35%; in test [2], 0.89%; in test [3] it was 1.18%; in [4], 0.6%; in test [5], 4.04%; in [6], -0.45%. The inhibition in test [7] was 0.81%; in [8], 1.33%; in test [9] it was 4.86%; in [10], -0.11%; in [11], 3.54%; in test [12], 1.35%. Also, the inhibition in test [13] is 2.05%; in test [14] it was 3.12%; in [15], 5.99%; in [16], 3.65%; in test [17], -0.11%; in test [18], 1.32%. The inhibition in [19] was 1.33%; in test [20], -0.63%.

Regarding `CN(c1ccc(NC(=O)Nc2ccc(OC(F)(F)F)cc2)cc1)c1ccnc(Nc2cccc(S(N)(=O)=O)c2)n1`, the inhibition in [1] is 1.61%; in test [2], -0.23%; in test [3] it was 3.48%; in test [4] it was 0.06%; in test [5], 0.25%; in test [6], -0.29%. In addition, the inhibition in [7] was -0.29%; in test [8], 1.62%; in test [9] it was 2.2%; in test [10], -0.26%; in [11] it was -0.89%; in test [12], 2.63%. In addition, the inhibition in [13] was 1.43%; in [14], 3.27%; in [15], 4.82%; in test [16], 7.71%; in test [17], 2.44%; in [18] it was 0.3%. In addition, the figures for the inhibition in [19] and in [20] were 1.3% and -1.16%, respectively.

As for `CC(C)c1ccc(Nc2nccc(-c3cnn4ncccc34)n2)cc1`, the inhibition in test [1] was 10.9%; in [2] it was 5.29%; in test [3] it was 24.7%; in [4], 0.96%; in test [5], 3.69%; in [6], -0.01%. The inhibition was 2.08% in test [7]; 0.12% in [8]; 2.76% in [9]; -0.42% in test [10]; 1.84% in [11]; 1.8% in test [12]. Also, the inhibition in test [13] came out at 3.19%; in [14], 0.34%; in test [15] it was 3.21%; in test [16], 2.01%; in test [17], 0.79%; in test [18], 1.84%. Also, the inhibition in test [19] came to 3.55%; in test [20], 2.35%.

Take `Cc1cc(Cl)cc2c1NC(=O)C2=NNc1ccc(S(N)(=O)=O)cc1`: the inhibition in test [1] worked out at 0.46%; in test [2], 2.77%; in test [3] it was 4.97%; in test [4] it was 2.28%; in test [5], 4.19%; in test [6] it was 1.6%. Besides, the inhibition stood at 3.02% in test [7]; 2.57% in test [8]; 1.19% in test [9]; 0.74% in test [10]; 1.2% in test [11]; 2.17% in [12]. The inhibition worked out at 3.67% in [13]; 1.33% in test [14]; 7.78% in test [15]; 2.89% in test [16]; 5.67% in test [17]; 1.67% in test [18]. Besides, the inhibition was 4.05% in test [19] and -0.13% in test [20].

Regarding `CN(C)C(=O)O[C@H]1CN[C@H](C#Cc2cc3ncnc(Nc4ccc(OCc5cccc(F)c5)c(Cl)c4)c3s2)C1`, the inhibition in [1] came out at 4.25%; in test [2], 2.11%; in test [3] it was 2.54%; in test [4] it was 1.95%; in [5] it was 2.1%; in test [6], 0.75%. The inhibition in test [7] is 1.6%; in test [8] it was 0.37%; in [9], 3.74%; in [10], 0.96%; in test [11], 1.62%; in test [12], 0.38%. The inhibition in test [13] is 1.38%; in test [14] it was 0.9%; in test [15], -0.85%; in [16], 0.13%; in test [17] it was 0.86%; in test [18], 2.01%. The inhibition turned out to be 2.18% in test [19] and 1.83% in test [20].
